Only some compounds are listed: those with a hit (about 19% of all), similar ones and a draw of the others.
VP16 counter – VP16 counterscreen qHTS for inhibitors of ROR gamma transcriptional activity; Drosophila S2 Gal4-VP16 UAS-luciferase, luminescence, 20 h; Potency, µM (highest dose often 53.6 µM), for inactives: at the highest dose activity, negative = inhibition, usual class: inhibitors; 310,000 compounds, 3.5% hits; AID 2546, 2010;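 note: Gal4-VP16 expression switched on by copper sulfate through the metallothionein promoter; nearly all actives have a fitted effect of over 50% in size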
TDP1 cell CPT – qHTS for Inhibitors of human tyrosyl-DNA phosphodiesterase 1 (TDP1): qHTS in cells in presence of CPT; chicken DT40 Tdp1-/-;hTDP1 cells + 20 nM CPT, ATP luminescence, 48 h; Potency, µM (titrated, usually from 46.2 µM), for the others: at the top dose activity change, negative = growth inhibition, usual class: inhibitors; 420,000 compounds, 12% hits; note: nearly all actives have a fitted effect of over 55% in size
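Chicken DT40 Tdp1-/- cells stably complemented with human TDP1 were seeded at 400 cells/well in medium containing 20 nM camptothecin, exposed to pin-transferred compounds, and grown at 37 °C for at least 48 hr. Viability was read as ATP luminescence.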
TDP1 block – qHTS Assay for Inhibitors of Tyrosyl-DNA Phosphodiesterase (TDP1) | Tyrosyl-DNA phosphodiesterase 1 (Homo sapiens), Q9NUW8 | recombinant TDP1, AlphaScreen DNA substrate cleavage | Potency, µM (highest dose often 130 µM), inactives show at the highest dose activity change, negative = inhibition, hits mostly inhibitors | 350,000 compounds, 0.28% hits | AID 485290, 2010; note: nearly all actives have a fitted effect of over 40% in size
Target sequence (Q9NUW8 whole entry, looked up): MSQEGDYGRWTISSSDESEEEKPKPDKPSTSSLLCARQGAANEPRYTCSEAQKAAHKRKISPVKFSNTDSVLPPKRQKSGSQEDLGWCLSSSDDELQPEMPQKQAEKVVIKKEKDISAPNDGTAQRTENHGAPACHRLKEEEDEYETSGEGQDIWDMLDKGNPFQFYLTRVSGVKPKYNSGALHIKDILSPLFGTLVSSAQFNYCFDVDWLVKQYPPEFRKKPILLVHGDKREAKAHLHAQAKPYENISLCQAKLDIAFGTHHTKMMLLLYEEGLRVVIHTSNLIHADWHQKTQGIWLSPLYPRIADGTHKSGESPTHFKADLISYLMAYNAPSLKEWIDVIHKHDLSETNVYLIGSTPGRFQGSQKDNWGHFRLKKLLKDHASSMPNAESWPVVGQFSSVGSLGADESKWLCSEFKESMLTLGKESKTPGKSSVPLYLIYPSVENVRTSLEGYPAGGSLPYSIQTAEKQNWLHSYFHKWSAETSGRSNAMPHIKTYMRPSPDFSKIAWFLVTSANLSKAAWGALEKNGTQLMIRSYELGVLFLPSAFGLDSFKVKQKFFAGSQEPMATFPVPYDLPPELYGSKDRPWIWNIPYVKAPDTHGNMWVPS
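Steps: enzyme plus compound, 15 min RT; add biotin/phosphotyrosine-FITC oligonucleotide (15 nM final), react 5 min; add donor/acceptor beads (10 ug/ml final), 10 min; read AlphaScreen. Tdp1 at 1 nM final.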
RORgamma inh – qHTS for inhibitors of ROR gamma transcriptional activity. Nuclear receptor ROR-gamma (Mus musculus), P51450. Drosophila S2 Gal4-RORgamma UAS-luciferase reporter, 20 h. Potency, µM (highest dose often 53.6 µM), for inactives: at the top dose activity change, negative = inhibition, usual class: inhibitors. 310,000 compounds, 5.4% hits. AID 2551, 2010; note: nearly all actives have a fitted effect of over 60% in size
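Stable Schneider cell line, Gal4 DNA-binding domain fused to ROR gamma, UAS-luciferase. Cmpd 1 hr RT → CuSO4 700 uM final → 20 hr RT → luciferase reagent 10 min → luminescence.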
DT40 TDP1 no CPT – qHTS for Inhibitors of human tyrosyl-DNA phosphodiesterase 1 (TDP1): qHTS in cells in absence of CPT; DT40 Tdp1-/- hTDP1 cells, no CPT, ATP luminescence, 48 h; Potency, µM (doses to about 46.2 µM), for the others: at the highest dose activity change, negative = growth inhibition, most hits filed as inhibitors; 420,000 compounds, 15% hits; AID 686978, 2013; note: nearly all actives have a fitted effect of over 55% in size
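Chicken DT40 Tdp1-/- cells stably complemented with human TDP1 were seeded at 400 cells/well with DMSO in place of 20 nM camptothecin. After compound pinning, cells grew at least 48 hr at 37 °C; viability read by CellTiter-Glo luminescence.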
* = called active by the depositor; ? = inconclusive; / = no result shown; ! = not active in a repeat; [ ] = another dose, or the depositor's remark. Calls come from the whole dose curve; as a rule, active = well fitted curve in the direction sought with a large enough effect; inconclusive = small, poorly fitted or top-dose-only effect, or another doubt; inactive = no such curve, though single readings can be large; an effect the other way counts as inactive or inconclusive. % is set by controls: 0 for no effect and ±100 for the full control effect; potency is the fitted concentration of half-maximal effect.

SMILES	VP16 counter	TDP1 cell CPT	TDP1 block	RORgamma inh	DT40 TDP1 no CPT
NC(=S)n1[nH]c(-c2ccc([N+](=O)[O-])cc2)c(N=Nc2ccccc2[N+](=O)[O-])c1=O	-13%	?	0%	?	?
Cc1ccc2nc(C)c3c(c2c1)N(c1ccc(F)cc1)CC3	-3%	10µM*	/	-25%	?
CCOC(=O)/C(C#N)=C/c1cc(C)n(-c2ccccc2)c1C	?	16µM*	3%	-44%	21µM*
CC1=NCC(C)c2c1[nH]c1ccccc21 (stereo not given)	3%	-6%	1%	-12%	?
CCCOc1ccc(C(=O)Nc2ccc(S(=O)(=O)N3C[C@@H]4C[C@@H](C3)c3cccc(=O)n3C4)cc2)cc1	/	?	1%	/	13µM*
COc1ccccc1CCC(=O)Nc1ccc(OC)c(S(=O)(=O)N2CCCCC2)c1	/	?	-2%	/	-27%
Cc1nnc(N2CCN(C(=O)Nc3cccc(C(F)(F)F)c3)CC2)c2nn(-c3ccccc3)c(C)c12	/	?	6%	/	?
COc1cccc(NC(=O)CN(C)C(=O)c2cc(-c3ccco3)nc3ccccc23)c1	/	?	-13%[0.505 µM]	/	18µM*
CC(C)C1OC2c3cccc4cccc(c34)C2N1c1ccccc1 (stereo not given)	-11%	-17%	10%[56.1 µM]	-15%	-16%
O=C(Nc1ccccc1F)Nc1ccccc1F	36%	?	1%	35%	-21%
COc1ccc(C(=O)N2CCC2(C)C(=O)NC(C)C)cc1 (stereo not given)	/	-8%	/	/	-7%
COc1cccc(Nc2nc(N)c([N+](=O)[O-])c(N3CCOCC3)n2)c1	3%	?	/	43%	23µM*
CCc1c(C)c(C#N)c2nc3ccccc3n2c1Nc1cccc(C(F)(F)F)c1	/	16µM*	1%	/	16µM*
NC(=S)NNc1cccc(Cl)c1	16µM*	16µM*	5%	5.6µM*	15µM*
CCn1c(-c2ccccc2F)nc2cc(NC(C)=O)cc(C(=O)N3CCNC(=O)C3CC(=O)OC)c21 (stereo not given)	/	4%	/	/	0%
CCc1ccccc1NC(=S)N1CCN(c2ccccn2)CC1	?	1%	6%	?	-10%
C#CC(=O)N(c1cccc(OC)c1)C(C(=O)NC1CCCC1)c1cccs1 (stereo not given)	5µM*	1µM*	-4%	1.6µM*	2.3µM*
CCCC(CCC)C(=O)Nc1cccc(-c2nc3cccnc3s2)c1	/	-8%	14%	/	-2%
O=C1CC(/C=C/c2ccco2)=Nc2ccccc2N1	-17%	?	4%	12%	?
COc1ccc(OCC(O)CNCc2ccco2)cc1 (stereo not given)	-6%	1%	0%	0%	1%
Cc1ccc(S(=O)(=O)N2CCN(c3nc(-c4ccnnc4)nc4ccccc34)CC2)cc1	/	?	-1%	/	16µM*
CCCCS(=O)(=O)N1CCCC(C(=O)Oc2ccccc2OC)C1 (stereo not given)	2%	11%	/	7%	17%
COc1cccc(-c2cnc(NCc3cc(Cl)ccc3O)n2C)c1	4%	?	7%	-24%	?
CCn1c(COc2ccc(C(C)C)cc2)nnc1SCC(=O)Nc1nccs1	?	-25%	-3%	11µM*	-19%
CNC(=O)CSc1ncnc2c1cnn2-c1ccccc1	-4%	20%	5%	41%	9%
SMILES	VP16 counter	TDP1 cell CPT	TDP1 block	RORgamma inh	DT40 TDP1 no CPT
COc1ccccc1CNc1ccc(Br)cn1	-7%	-8%	/	5%	?
O=C(c1cccc(N2C(=O)C3C4C=CC(C4)C3C2=O)c1)N1CCCc2ccccc21 (stereo not given)	4%	-9%	-1%	9%	?
C#CCn1c(=NC(=O)CN2C(=O)CCC2=O)sc2cccc(OC)c21	-2%	-3%	4%	6%	?
O=C(O)CSCC(=O)N1CCN(Cc2ccc3c(c2)OCO3)CC1	3%	2%	/	-2%	1%
O=C(Nc1ccc(Cl)cc1)c1nc[nH]c1C(=O)NCCCCNC(=O)c1[nH]cnc1C(=O)Nc1ccc(Cl)cc1	/	5.8µM*	-11%	/	4.6µM*
CNc1cccnc1C=NNC(N)=S	/	1.2µM*	/	/	0.92µM*
O=C1CCCC(O)=C1Sc1ccccc1C(=O)O	-4%[10 µM]	-26%	/	-8%	-21%
COc1ccccc1NC(=O)CCc1nc2sc3c(c2c(=O)[nH]1)CCCC3	/	12µM*	-5%	/	2.9µM*
COc1ccccc1NC(=O)CSc1ccc(-c2ccc(-n3ccnc3)cc2)nn1	/	21µM*	/	/	13µM*
CC(C)c1ccc(/C=N/NC(=O)c2ccccn2)cc1	?	0.033µM*	4%	11µM*	-11%
O=C(NC(=S)Nc1ccc(S(=O)(=O)Nc2ccccc2)cc1)C1CC1	-15%	7%	-1%	3%	-5%
Cc1onc(-c2ccccc2)c1C(=O)NCc1ccc(F)cc1	/	0%	/	/	-14%
COc1cc(-c2nnc(SCC(=O)N(C)C3CCCCC3)o2)cc(OC)c1OC	/	12µM*	9%	/	5.8µM*
O=C(Nc1cc(S(=O)(=O)N2CCOCC2)ccc1N1CCCCC1)c1cc(-c2ccccn2)nc2ccccc12	-3%	?	-10%	6%	?
CNC1CCC(c2ccc(Cl)c(Cl)c2)c2ccccc21 (stereo not given)	/	15µM*	8%[56.1 µM]	/	18µM*
Cc1cc(C)c(OCC(=O)Nc2nc(-c3ccccn3)cs2)c(C)c1	?	3.7µM*	5%	2.8µM*	4.1µM*
COc1ccc(-n2c(=O)c3c(C)c(C)sc3n(Cc3ccc(F)cc3)c2=O)c(OC)c1	-8%[10 µM]	3%	0%	11%	13µM*
Cc1cccc(NC(=O)c2ccc(Cl)c(S(=O)(=O)N3CCc4ccccc43)c2)n1	/	23µM*	2%	/	?
O=C1NCCCc2c1oc1cc(Br)c(O)c(Br)c21	-2%	16µM*	-5%	17%	?
CCOC(=O)C1=C(C)N(CCCC(=O)O)C(=O)NC1c1ccccc1OS(=O)(=O)c1ccc([N+](=O)[O-])cc1 (stereo not given)	/	-15%	/	/	-1%
COc1cc(CN2CCC(C(=O)NCCC(C)C)CC2)ccc1OCc1ccccc1	3%	?	/	4%	?
COc1cc([N+](=O)[O-])cc(/C=N\NC(=O)C2COc3ccccc3O2)c1O (stereo not given)	3.2µM*	?	8%	0.45µM*	?
CCOC(=O)C1=C(C)NC2=C(C(=O)C(C(=O)OCC)C(c3ccc(OC)cc3)C2)C1c1ccccn1 (stereo not given)	-2%	-26%	1%	5%	2%

Source: PubChem BioAssay
